# PubChem BioAssay AID588342 (National Center for Advancing Translational Sciences (NCATS), 2011)
# Among all 360,000 compounds or so, about 25,000 (6.9%) were called active. Inconclusive results (about 9%) are left out. Calls follow the shape of the dose curve; as a rule, active = well fitted inhibition curve with a large enough effect; inconclusive = small, poorly fitted or top-dose-only effect; inactive = flat fitted curve, though single readings scatter. What follows is part of a selection rich in actives, with near analogues and random picks from the rest.
# Biological target: Luciferin 4-monooxygenase (Photinus pyralis) (UniProt P08659)
# Sequence (P08659 whole entry, looked up): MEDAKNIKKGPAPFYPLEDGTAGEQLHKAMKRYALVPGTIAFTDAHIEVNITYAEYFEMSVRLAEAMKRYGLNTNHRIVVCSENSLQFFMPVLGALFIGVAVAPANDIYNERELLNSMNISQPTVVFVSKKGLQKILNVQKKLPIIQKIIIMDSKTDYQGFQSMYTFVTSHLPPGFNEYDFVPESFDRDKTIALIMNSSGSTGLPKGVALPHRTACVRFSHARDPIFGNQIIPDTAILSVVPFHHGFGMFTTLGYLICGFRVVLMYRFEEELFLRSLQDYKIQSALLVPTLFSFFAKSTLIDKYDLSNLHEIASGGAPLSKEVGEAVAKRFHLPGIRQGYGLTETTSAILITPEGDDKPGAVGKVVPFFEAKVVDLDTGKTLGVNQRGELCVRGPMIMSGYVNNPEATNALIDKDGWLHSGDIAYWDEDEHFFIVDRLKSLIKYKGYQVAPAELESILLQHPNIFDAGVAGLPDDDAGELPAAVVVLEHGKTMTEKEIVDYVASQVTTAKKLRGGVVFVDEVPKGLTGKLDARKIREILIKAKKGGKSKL
# Assay: qHTS profiling assay for firefly luciferase inhibitor/activator using purifed enzyme and Km concentrations of substrates (counterscreen for miR-21 project); also: nearly all actives have a fitted effect of over 55% in size;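 as to activity change, negative = inhibition: plate controls were vehicle for no effect and reference inhibitor for full effect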
# Details: purified FLuc, luminescence inhibition; series mostly up to 57.5 µM; activity change, negative = inhibition: at the top concentration
# Summary of the method: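 Purified P. pyralis luciferase (10nM final) with 10uM D-luciferin and 10uM ATP (Km levels) in 50mM Tris acetate pH 7.5, 10mM Mg acetate, 0.01% Tween-20, 0.05% BSA; qHTS 6-point titration, ~60 µM downward; luminescence read.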
# Potency is read from the fitted curve at half-maximal effect.
SMILES,Potency,"activity change, negative = inhibition"
Cn1c(NN)nc2sc3c(c2c1=O)CCC3,,1.61% (inactive)
Cc1ccc(SCCC(=O)Nc2cc(C)on2)cc1,,-1.52% (inactive)
COc1ccc(C2=NN(C(=O)c3cccnc3)C(c3ccccc3)C2)cc1 (configuration not stated),,-10.9% (inactive)
NC(=O)c1cc2ccccc2o/c1=N/NC(=O)c1cccc(F)c1,,-6.69% (inactive)
Cc1ccc(CSc2nc3ccsc3c(=O)n2CCC(C)C)cc1,,1.43% (inactive)
O=C(COc1ccc(Cl)cc1)Nc1ccc2c(c1)OCO2,19 µM (active),
O=C(/C=C/c1c(F)cccc1Cl)Nc1nn[nH]n1,,-18% (inactive)
CCCNC(=O)Nc1ccccc1C(=O)Nc1ccc(OC)cc1,,-14.9% (inactive)
O=C(NCCc1c[nH]c2ccccc12)c1cc2ccccc2oc1=O,16.9 µM (active),
O=C(CN1CCCSc2ccccc21)N1CCN(S(=O)(=O)c2ccccc2)CC1,,1.35% (inactive)
COc1cc(/C=N\NC(=O)c2nonc2N)c(OC)cc1Br,,-2.25% (inactive)
COc1ccc(C)cc1NC(=S)N1CCOCC1,,5.69% (inactive)
CCOC(=O)C1CCCN(C(=O)c2ccc3c(c2)sc2nc(-c4ccc(CC)cc4)cn23)C1 (configuration not stated),,-6.78% (inactive)
O=C(Cc1cccs1)Nc1nnc(C2CC2)s1,,-10.2% (inactive)
Cc1cc(Br)ccc1NC(=O)Cn1cnc2sc(C)c(S(=O)(=O)N3CCN(C)CC3)c2c1=O,,0.211% (inactive)
COC(=O)CC1Oc2ccccc2-n2cc(-c3ccccc3)nc21 (configuration not stated),,-15.8% (inactive)
CCc1cccc(C)c1NC(=O)COC(=O)CC1CCCC1,,0.287% (inactive)
Cc1c(Cl)cccc1NC(=O)C1CCCN(C(=O)c2cnn(-c3ccccc3)c2-n2cccc2)C1 (configuration not stated),,-17.5% (inactive)
Clc1ccc(COn2c(-c3ccc(Cl)cc3Cl)nc3ncccc32)cc1,,-2.6% (inactive)
NS(=O)(=O)c1ccc(CCNC(=O)CCCCCn2c(=O)[nH]c3ccccc3c2=O)cc1,,-7.29% (inactive)
CN=C1S/C(=C\c2ccc(Sc3ccc(Cl)cc3)o2)C(=O)N1C,,-3.48% (inactive)
O=C(COC(=O)c1ccc2ncsc2c1)Nc1ccc(Cl)cc1,,-0.692% (inactive)
COc1ccccc1C(=O)CSc1cccc[n+]1[O-],,-1.55% (inactive)
O=C(NCCc1csc(-c2ccccc2)n1)c1ccccc1F,26.9 µM (active),
Nc1c(Cl)cc(-c2csc(N3CCCC3c3nc4cc(Cl)c(Cl)cc4n3CCOCCO)n2)cc1Cl (configuration not stated),,-2.84% (inactive)
CCOC(=O)c1c(NC(=O)CSc2cn(CCNC(=O)c3cccc(C(F)(F)F)c3)c3ccccc23)sc2c1CCC2,,4.53% (inactive)

SMILES,Potency,"activity change, negative = inhibition"
O=C(Nc1ccc(S(=O)(=O)Nc2nccs2)cc1)c1cccc(S(=O)(=O)N2CCOCC2)c1,,-17.3% (inactive)
O=C(N/N=C/c1sc(N2CCCCC2)nc1-c1cccs1)c1cccnc1,21.3 µM (active),
CCc1nccn1S(=O)(=O)c1cc(Br)ccc1Br,,-10.3% (inactive)
CCOc1ccc(S(=O)(=O)N(CC(=O)NCCSCc2ccc(C)cc2)c2ccccc2)cc1,,0.976% (inactive)
Cc1ccccc1NC(=O)Cn1c(=O)n(Cc2ccco2)c(=O)c2ccc(C(=O)NC3CCCC3)cc21,,-0.556% (inactive)
CCC(=O)Nc1ccc(-c2ccc(N3CCCCC3)nn2)cc1,12 µM (active),
CCc1nnc(NC(=O)c2nc3nccc(C)n3n2)s1,,1.07% (inactive)
O=C(c1ccc2c(c1)N(Cc1ccc(Cl)cc1)C(=O)c1ccccc1S2(=O)=O)N1CCCCC1,,7.03% (inactive)
CCCC(=O)Nc1ccc2oc(-c3ccc(O)c(Br)c3)nc2c1,2.39 µM (active),
Nc1[nH]c(=S)nc2nc(-c3ccccc3)c(-c3ccccc3)nc12,,-0.431% (inactive)
c1ccc(-c2ccc(OCCN3CCOCC3)cc2)cc1,16.9 µM (active),
COc1cc(OC)c(C(=O)NC2CCCCCC2)cc1OC,,-18.4% (inactive)
CC(C)CC(=O)NCC(c1ccc2c(c1)OCO2)N1CCN(c2ccc(F)cc2)CC1 (configuration not stated),,-1.61% (inactive)
Cc1cc2c(cc3c(SCc4cccc(Cl)c4)nnc(C)n32)o1,,-12.8% (inactive)
O=C(NCc1ccc(F)cc1)c1ccc(Cn2c(SCc3ccc(F)cc3)nc3cccnc32)cc1,4.78 µM (active),
CCC(=O)Nc1nc(C)c(C(=O)Nc2cccc(Cl)c2)s1,,-11.7% (inactive)
Cc1cccc(NC(=O)COc2ccc(Br)cc2C)n1,3.38 µM (active),
COc1ccc(N2CCN(C(=O)CSCc3nc(-c4ccccc4Cl)oc3C)CC2)cc1,,-11.4% (inactive)
COc1ccc(OC)c(/C=C/C(=O)OCC(=O)Nc2ccc3c(c2)OCCO3)c1,,0.779% (inactive)
CCOC(=O)c1cnc(SCc2nc(N)nc(Nc3ccc(OC)cc3)n2)nc1N,19 µM (active),
Cc1ccc(CN2CC(C(=O)NNC(=O)Cn3ccc(C(F)(F)F)n3)CC2=O)cc1 (configuration not stated),,4.2% (inactive)
Nc1nnn(CC(=O)N/N=C/c2ccccc2)n1,,-1.5% (inactive)
COc1ccc(C(=O)NCC(=O)N/N=C/c2cccnc2)cc1,,2.39% (inactive)
Cc1ccc(NC(=O)C2CC(=O)N(c3ccc4c(c3)OCCO4)C2)cc1S(=O)(=O)N1CCCCCC1 (configuration not stated),,2.14% (inactive)
COC(=O)c1cc2occc2n1Cc1nc(-c2ccc(C)cc2)oc1C,,4.5% (inactive)
COc1cccc(N(CC(=O)Nc2cccc(N(C)S(C)(=O)=O)c2)S(C)(=O)=O)c1,,1.64% (inactive)

SMILES,Potency,"activity change, negative = inhibition"
CCc1ccc(NC(=O)CN2C(=O)CCSc3ccc(S(=O)(=O)N4CCCC4)cc32)cc1,,2.18% (inactive)
O=C(O)c1ccc(N=NN2CCOCC2)cc1,,1.54% (inactive)
Cc1cc(C)cc(NC(=O)CSc2ccccc2)c1,,-4.76% (inactive)
Cc1cc(C(=O)N2CCN(c3ccccn3)CC2)c(C)o1,,3.1% [at 2.3 µM] (inactive)
Cc1ccc(-n2nc(C)c3c(C)cc(=O)n(CC(=O)Nc4ccc(C(C)C)cc4)c32)cc1,,-0.504% (inactive)
Cc1c(C(=O)NCc2ccccc2)cnn1-c1ccccc1,,-24.9% (inactive)
Cc1cc(NS(=O)(=O)c2ccc3oc(=O)c4ncn(C)c4c3c2)ccc1Br,,-16.5% (inactive)
Cc1ccc(CNC(=O)CSC2=Nc3ccccc3C3=NC(C)C(=O)N23)cc1 (configuration not stated),,-7.16% (inactive)
CC(=O)c1c(C)oc2ccc(NS(=O)(=O)c3ccc(C(=O)O)cc3)cc12,,-0.624% (inactive)
O=C(CSc1nc(=O)[nH]c2c1CCCC2)Nc1cc(C(F)(F)F)ccc1Cl,,-12.1% (inactive)
Cc1ccc(OS(=O)Nc2cccc3nccnc23)cc1 (configuration not stated),,-1.56% (inactive)
Cc1cccc(NC(=O)NC(=S)NC(=O)c2ccccc2)c1,19 µM (active),
O=C(O)CCCCCNc1ncnc2ccc(Br)cc12,,0.793% (inactive)
COc1cc2ccccc2cc1C(=O)Nc1ccncc1,12 µM (active),
COc1ccccc1OCc1nc2ccccc2s1,0.601 µM (active),
O=C(NC1=NCCS1)[C@H](Cc1ccccc1)N1C(=O)c2ccccc2C1=O,,2.88% (inactive)
Cc1ccc(-n2nnnc2CNC(=O)c2ccccc2C)cc1C,,-1.73% (inactive)
Cc1ccc(C)c(N2CCN(CCCNC(=O)Nc3ccc(Cl)cc3)CC2)c1,,1.01% (inactive)
Cc1ccc(NC(=O)COc2ccc(/C=N\NC(=O)c3cccnc3)cc2)cc1C,,-8.22% (inactive)
O=C(CN1CCSCC1)N/N=C/c1ccc(Cl)cc1,,-17.5% (inactive)
O=C(Nc1ccccc1)c1ccccc1NC(=O)C(F)(F)F,,0.648% (inactive)
COc1ccc(CCC(=O)NCCc2csc(-c3ccc(Cl)cc3)n2)cc1,,-10.6% (inactive)
CCOc1ccccc1C(=O)NCc1ccc2c(c1)CCN2C(=O)c1ccc(F)cc1,,-15% (inactive)
CC(CO)NCC12CC3CC(CC(C3)C1)C2 (configuration not stated),,0.574% (inactive)
CC(=O)c1sc(N/N=C/c2ccc(C(C)C)cc2)nc1C,6.01 µM (active),
COCCN(C(=O)CCC(=O)Nc1ccccn1)C(C(=O)NCCC(C)C)c1ccc(OC)cc1 (configuration not stated),,-1.3% (inactive)

SMILES,Potency,"activity change, negative = inhibition"
O=C(CCC(=O)N1CC2CCCN2c2ccccc21)NCc1ccccc1Cl (configuration not stated),,-11.2% (inactive)
COc1ccc(-n2nnnc2CNC(=O)c2ccc3ccccc3c2)cc1,,2.8% (inactive)
Cc1nnc(N/N=C/c2ccccn2)[nH]c1=O,,-4.55% (inactive)
Cc1ccc2nc(-c3cccc(Br)c3)cc(C(=O)Nn3cnnc3)c2c1,0.536 µM (active),
CCN(CC)S(=O)(=O)c1ccc(N2CCOCC2)c(NC(=O)C2COc3ccccc3O2)c1 (configuration not stated),,-2.19% (inactive)
COc1ccc(C2CC(=O)Nc3c2c(=O)nc2c(C)cccn32)cc1OC (configuration not stated),,-2.04% (inactive)
Cc1ccnc(NC(=O)c2ccco2)n1,,4.11% (inactive)
COc1cc(OC)cc(C(=O)NCCSCc2ccc(Cl)cc2)c1,,3.1% (inactive)
CC(C)(C)c1ccc(C(=O)N2CCC(C(=O)N3CCCCC3)CC2)cc1,,1.12% (inactive)
COc1ccccc1CNS(=O)(=O)c1cc(Br)cc2c1N(C(C)=O)C(C)C2 (configuration not stated),,-3.66% (inactive)
CC1CCc2c(sc3c2C2=NS(=O)(=O)CCN2C=N3)C1 (configuration not stated),,-12.8% (inactive)
COc1cc(C(=O)Nc2cc(C(F)(F)F)ccc2-n2cncn2)cc(OC)c1OC,,-1.82% (inactive)
CCOC(=O)COc1cc(O)c2c(=O)cc(-c3ccccc3)oc2c1,,-14.3% (inactive)
CSC1=N/C(=C\C=C\c2cccs2)C(=O)S1,16.9 µM (active),
CN1OC(COC(=O)c2ccc(Cl)cc2)CC1c1ccccc1 (configuration not stated),19 µM (active),
Cc1ccc(C)c(Nc2nnc(-c3ccc(C)c(S(=O)(=O)N4CCCCC4)c3)c3ccccc23)c1,,-1.33% (inactive)
Cc1cccc(NC(=O)c2ccc3ccccc3n2)n1,6.01 µM (active),
COc1ccc(NC(=O)c2cnc(NS(=O)(=O)c3ccccc3)nc2)cc1,,0.658% (inactive)
Cc1ccc(-n2c(SCC(=O)Nc3cccc(F)c3)nc3c(oc4ccccc43)c2=O)cc1C,,-9.06% (inactive)
Cc1cccc(-n2c(SCC(N)=O)nc3c(oc4ccccc43)c2=O)c1,,1.16% (inactive)
CC1=NN(c2ccc(Cl)c(C(=O)O)c2)C(=O)/C1=C/c1ccc(-c2ccccc2[N+](=O)[O-])o1,4.78 µM (active),
Cc1cccc(C)c1-n1c(C)cc(/C=C2\C(=O)NN(c3ccccc3)C2=O)c1C,3.38 µM (active),
Cc1cccc(N2CCN(C(=O)c3oc(=O)c4ccccc4c3-c3ccccc3)CC2)c1C,,-0.455% (inactive)
Cc1cccc(NC(=O)Cn2c(=O)n(CCC(C)C)c(=O)c3cccnc32)c1,,-4.8% (inactive)
